The record followed here is PubChem BioAssay (NCATS).

Inconclusive results are not listed. Active and inactive are the calls of the source. Unless noted, calls come from the whole dose curve.

The nature of experiment [1]: qHTS assay for small molecule agonists of retinoid X receptor alpha signaling (AID 588544).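 For activation: 0% = DMSO basal wells and 100% = reference agonist.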 As to conditions: HEK293T RXRa-UAS-bla, beta-lactamase reporter, 18 h; 530 nm emission. On the technique in general: In qHTS, concentration-response curves come from the screen itself.
The target of experiment [2] is Retinoic acid receptor RXR-alpha (Homo sapiens) (UniProt P19793). Described as above. To be noted: HEK293T RXRa-UAS-bla, beta-lactamase reporter, 18 h; series mostly up to 76.7 µM.
The target in experiment [3] is Thyroid hormone receptor beta (Homo sapiens) (UniProt P10828). Briefly: qHTS assay for small molecule agonists of thyroid hormone receptor beta signaling (AID 588545).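 Note: 0% = DMSO only and 100% = 10 nM T3.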 As to conditions: TR-UAS-bla GripTite HEK 293, beta-lactamase ratio, agonist mode, 18 h, percent of T3 response, DMSO as zero; series mostly up to 76.7 µM. The method, boiled down: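 Efficacy and EC50 values derive from Hill fits of qHTS titration data, normalized to 10 nM T3 and DMSO-only wells. HEK 293 reporter cells were stimulated for 18 hrs at 37 C, with beta-lactamase activity measured by CCF4 fluorescence.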

The nature of experiment [4]: qHTS assay for small molecule antagonists of retinoid X receptor alpha signaling (AID 588546; active = well fitted inhibition curve with a large enough effect in the signal ratio, with a control signal flat, not every such curve was filed as active; the % refers to the signal ratio;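 note: cells stimulated with 9-cis-retinoic acid as agonist; % is set by controls: 0 for no effect and ±100 for the full control effect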). To be noted: HEK293T RXRa-UAS-bla, beta-lactamase ratio, antagonist mode; measured here: W530 green channel, cytotoxicity proxy. Put shortly: (§1)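 Beta-lactamase reporter inhibition, read as CCF4 fluorescence ratio (ex 405, em 460/530 nm) after 2 h at RT. HEK293T UAS-bla cells, 2500/well, were stimulated with 9-cis-RA at 500 or 100 nM final alongside test compound for 18 h at 37 C.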

The target in experiment [5] is Retinoic acid receptor RXR-alpha (Homo sapiens) (UniProt P19793). The description is as above. To be noted: HEK293T RXRa-UAS-bla, beta-lactamase ratio, antagonist mode. Put shortly:
as §1

A short description of experiment [6]: qHTS assay for small molecule activators of the p53 signaling pathway (AID 651743; active = well fitted activation curve with a large enough effect in the signal ratio, not every such curve was filed as active; the % refers to the signal ratio; note: % of control where 0% means no effect). As to conditions: HCT-116 p53RE-bla, beta-lactamase FRET ratio, 16 h; stronger effect = higher value. Put shortly:
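A beta-lactamase reporter under p53 response element control, stably carried by HCT-116 cells, reported pathway activation. Test compounds were applied for 16 hours at 37 C, and fluorescence was measured 2 hours after adding the B/G FRET substrate.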

Experiment [7] can be described thus: qHTS assay for small molecule disruptors of the mitochondrial membrane potential - 1 hr assay (AID 651754). Note: % is set by controls: 0 for no effect and ±100 for the full control effect; nearly all actives have a fitted effect of over 35% in size. As to conditions: series mostly up to 92.2 µM. The method, boiled down: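 Read-out: dye fluorescence at 490 nm ex/535 nm em (monomers) and 540 nm ex/590 nm em (aggregates) in HepG2 cells. Compound exposure 1 hr at 37C, followed by 30 min dye loading.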

A short description of experiment [8]: qHTS assay for small molecule disruptors of the mitochondrial membrane potential - 5 hr assay (AID 651755). Note: % is set by controls: 0 for no effect and ±100 for the full control effect; nearly all actives have a fitted effect of over 40% in size. To be noted: JC-1-type ratio dye; series mostly up to 92.2 µM. Put shortly:
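Membrane-potential dye readout: red aggregate (540 ex/590 em) versus green monomer (490 ex/535 em) fluorescence after 30 min dye loading, following 5 hr compound exposure at 37C of overnight-plated HepG2 cells.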

Experiment [9] addresses Tumor necrosis factor (Homo sapiens) (UniProt P01375). Nature of the experiment: qHTS assay to identify small molecules that stimulate Tumor Necrosis Factor-alpha (TNF-alpha) secretion (AID 651757; active = well fitted curve in the direction sought with a large enough effect in the signal ratio; the % refers to the signal ratio; note: 0% is about no effect). To be noted: Human cells, HTRF 665/615 ratio; series mostly up to 92.2 µM. Put shortly:
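THP-1 cells, 3000/well; compound 17 hrs, 37 C; add cryptate/XL665 anti-TNF-alpha antibody pair; 3 hr RT; TR-FRET (HTRF) read of secreted TNF-alpha. Quantitative HTS format.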

Experiment [10] can be described thus: qHTS assay to identify small molecules that stimulate interleukin-8 (IL-8) secretion (AID 651758; active = well fitted activation curve with a large enough effect in the signal ratio; the % refers to the signal ratio; note: 0% is about no effect). To be noted: HTRF ratio (665/615); series mostly up to 92.2 µM. Put shortly: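 Secreted IL-8 measured homogeneously by TR-FRET (two labelled anti-IL-8 antibodies, 1-3 h at room temperature) after a 16 h, 37 C compound treatment of THP-1 cells at 2000 cells/well.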

The nature of experiment [11]: qHTS assay for environmental chemicals that activate the Aryl hydrocarbon Receptor (AhR) signaling pathway (AID 651777; active = well fitted curve in the direction sought with a large enough effect; an effect the other way counts as inactive or inconclusive; note: % of control where 0% means no effect; nearly all actives have a fitted effect of over 15% in size). To be noted: 1A2-DRE human hepatoma cells, luciferase, 24 h; activation: stronger effect = higher value. Put shortly:
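Luminescence read-out: One-Glo added for 30 min at RT after 24 hr compound treatment (37 C, 5% CO2) of human hepatoma cells expressing a DRE/CYP1A2 promoter–luciferase reporter; increased signal indicates AhR activation.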

Experiment [12] addresses Peroxisome proliferator-activated receptor alpha (Homo sapiens) (UniProt Q07869). Nature of the experiment: qHTS assay for small molecule agonists of the peroxisome proliferator-activated receptor alpha (PPARalpha) signaling pathway (AID 651778; active = well fitted curve in the direction sought with a large enough effect; an effect the other way counts as inactive or inconclusive; note: % of control where 0% means no effect). To be noted: PathHunter PPARalpha complementation, chemiluminescence, 6 h; stronger effect = higher value. Put shortly: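 Chemiluminescence from complemented enzyme reported PPARalpha activation in cells after 6 hr of compound treatment at 37 C. The detection reagent was incubated for 60 min at room temperature, and compounds were scored as agonists.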

The target in experiment [13] is Nuclear receptor ROR-gamma (Homo sapiens) (UniProt P51449). Nature of the experiment: qHTS assay for small molecule antagonists of the retinoid-related orphan receptor gamma (ROR-gamma) signaling pathway (AID 651802; active = well fitted curve in the direction sought with a large enough effect; an effect the other way counts as inactive or inconclusive;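 note: CHO cells with doxycycline-induced ROR-gamma expression; luciferase reporter luminescence driven by ROR response element; % is set by controls: 0 for no effect and ±100 for the full control effect; nearly all actives have a fitted effect of over 60% in size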). To be noted: ROR-gamma antagonist cell reporter assay; series mostly up to 92.2 µM. The method, boiled down: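 Luciferase read-out: ONE-Glo luminescence after 30 min at room temperature, following 16hr doxycycline induction at 37C, 5% CO2 of CHO cells with TET-inducible ROR and RORE-LUC reporter; decreased luminescence = reduced reporter activity.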

The nature of experiment [14]: qHTS assay for small molecule agonists of the antioxidant response element (ARE) signaling pathway measured by Nrf2-dependant transcriptional activity (AID 720636; active = well fitted curve in the direction sought with a large enough effect in the repeat runs; an effect the other way counts as inactive or inconclusive;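 note: HepG2 cells with an ARE-driven luciferase reporter; % of control where 0% means no effect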). As to conditions: ARE-luc HepG2, Nrf2 luciferase reporter, 16 h; series mostly up to 92.4 µM. Put shortly:
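HepG2 ARE-luc reporter line, 1% dialyzed FBS; 6 hr attachment at 37 C, compound pinned in, 16 hr at 37 C/5% CO2; ONE-Glo, 30 min RT, luminescence read.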

Experiment [15] in a line: qHTS assay for small molecule antagonists of the retinoid-related orphan receptor gamma (ROR-gamma) signaling pathway - cell viability counter screen (AID 720652; active = well fitted curve in the direction sought with a large enough effect in the repeat runs; an effect the other way counts as inactive or inconclusive;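 note: CHO reporter cells with doxycycline-induced ROR-gamma expression; compound exposure lasted 16 hr before ATP read; % is set by controls: 0 for no effect and ±100 for the full control effect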). As to conditions: RORgamma reporter cell line viability counter screen; series mostly up to 92.2 µM. The method, boiled down: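 CHO RORE-LUC/TET-ROR line, 1,000 cells/well, 37 C 5% CO2 5 hr; cpd or DMSO + doxycycline induction, 16 hr. CellTiter-Glo, 30 min RT, luminescence = ATP content.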

Experiment [16] is described as follows: qHTS assay for small molecule agonists of the antioxidant response element (ARE) signaling pathway measured by Nrf2-dependant transcriptional activity - cell viability counter screen (AID 720653; active = well fitted curve in the direction sought with a large enough effect in the repeat runs; an effect the other way counts as inactive or inconclusive; note: % is set by controls: 0 for no effect and ±100 for the full control effect). As to conditions: ARE-bla HepG2 viability, CellTiter-Glo ATP luminescence, 16 h; stronger effect = lower value. The method, boiled down: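 Cytotoxicity counter screen: intracellular ATP quantified by CellTiter-Glo luminescence in the same ARE-bla HepG2 plates, after 16 h compound exposure and a 2 h beta-lactamase substrate step.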

In experiment [17] the target is Thyroid hormone receptor beta (Homo sapiens) (UniProt P10828). Briefly: qHTS assay for small molecule antagonists of thyroid hormone receptor beta signaling (AID 588547; active = well fitted inhibition curve with a large enough effect in the signal ratio, with a control signal flat, not every such curve was filed as active; the % refers to the signal ratio;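 note: cells stimulated with 0.4 nM T3 agonist during compound exposure; % is set by controls: 0 for no effect and ±100 for the full control effect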). As to conditions: TR-UAS-bla HEK293, beta-lactamase ratio, antagonist mode, 18 h. Put shortly:
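Inhibition of T3-driven (0.4nM final) beta-lactamase reporter activity was measured over 0.59 nM to 92 uM compound after 18 h at 37 C. The cells were GripTite HEK293 TR-UAS-bla in charcoal/dextran-stripped serum, with CCF4 ratio read-out and IC50 from Hill fits.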

Experiment [18] concerns the target Voltage-gated inwardly rectifying potassium channel KCNH2 (Homo sapiens) (UniProt Q12809). Briefly: qHTS Assay for Small Molecule Inhibitors of the Human hERG Channel Activity (AID 588834; active = well fitted curve in the direction sought with a large enough effect; an effect the other way counts as inactive or inconclusive;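 note: top concentration of the series differs between compounds; % is set by controls: 0 for no effect and ±100 for the full control effect; lower thallium flux fluorescence means stronger hERG block; nearly all actives have a fitted effect of over 50% in size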). To be noted: U2OS BacMam hERG, FluxOR thallium flux fluorescence; series mostly up to 92.2 µM. The method, boiled down: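 Thallium serves as surrogate for K+ influx through BacMam-delivered hERG in U2OS cells. Compounds are added for about 10 minutes after dye loading; stimulation buffer then starts flux, monitored kinetically on FDSS.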

Experiment [19] is described as follows: qHTS assay for small molecule agonists of the antioxidant response element (ARE) signaling pathway (AID 651741; active = well fitted activation curve with a large enough effect in the signal ratio; the % refers to the signal ratio; note: potency is the fitted concentration of half-maximal effect; for activation: % of control where 0% means no effect). As to conditions: HepG2 ARE-bla reporter, beta-lactamase FRET ratio, 16 h; series mostly up to 96 µM. Put shortly: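 Agonist activity is measured as ARE-driven beta-lactamase expression in a stable HepG2 reporter line, using 16 h compound treatment at 37 C and a FRET substrate fluorescence readout after 2 h.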

The nature of experiment [20]: qHTS assay for small molecule activators of the nuclear factor-kappa B (NF-kB) signaling pathway (AID 651749; active = well fitted activation curve with a large enough effect in the signal ratio; the % refers to the signal ratio; note: % of control where 0% means no effect). To be noted: NF-kB-bla ME-180 cells, beta-lactamase FRET ratio, 16 h; stronger effect = higher value. The method, boiled down: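 FRET-based beta-lactamase detection in ME-180 cells reports NF-kB response-element-driven transcription following overnight (16 hr) compound treatment.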

Nuclear receptor ROR-gamma (Homo sapiens), sequence (P51449 whole entry, looked up): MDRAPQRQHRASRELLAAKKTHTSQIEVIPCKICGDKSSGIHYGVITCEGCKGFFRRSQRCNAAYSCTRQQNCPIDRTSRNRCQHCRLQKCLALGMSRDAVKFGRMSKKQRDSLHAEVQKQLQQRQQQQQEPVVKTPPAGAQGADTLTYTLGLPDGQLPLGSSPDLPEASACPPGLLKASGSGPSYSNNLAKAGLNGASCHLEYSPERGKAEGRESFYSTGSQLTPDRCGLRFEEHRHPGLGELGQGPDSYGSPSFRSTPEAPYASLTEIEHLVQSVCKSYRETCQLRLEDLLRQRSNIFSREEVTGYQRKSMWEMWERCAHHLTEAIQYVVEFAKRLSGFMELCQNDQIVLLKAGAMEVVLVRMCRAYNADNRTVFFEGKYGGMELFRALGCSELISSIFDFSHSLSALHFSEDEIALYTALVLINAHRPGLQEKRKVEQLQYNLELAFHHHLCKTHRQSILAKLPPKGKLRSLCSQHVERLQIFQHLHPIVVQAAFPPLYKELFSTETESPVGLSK
Peroxisome proliferator-activated receptor alpha (Homo sapiens), sequence (Q07869 whole entry, looked up): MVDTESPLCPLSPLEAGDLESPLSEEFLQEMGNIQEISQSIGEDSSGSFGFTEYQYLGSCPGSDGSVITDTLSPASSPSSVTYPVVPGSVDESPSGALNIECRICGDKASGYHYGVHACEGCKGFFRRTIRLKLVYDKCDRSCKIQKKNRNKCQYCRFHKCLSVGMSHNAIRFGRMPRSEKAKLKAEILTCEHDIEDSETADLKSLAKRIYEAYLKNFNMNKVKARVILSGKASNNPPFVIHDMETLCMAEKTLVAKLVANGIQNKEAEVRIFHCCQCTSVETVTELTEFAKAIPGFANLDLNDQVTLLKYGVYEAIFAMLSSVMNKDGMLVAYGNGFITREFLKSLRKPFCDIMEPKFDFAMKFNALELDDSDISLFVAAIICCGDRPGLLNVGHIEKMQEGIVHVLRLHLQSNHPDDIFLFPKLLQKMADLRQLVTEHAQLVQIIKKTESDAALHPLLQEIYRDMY
Retinoic acid receptor RXR-alpha (Homo sapiens), sequence (P19793 whole entry, looked up): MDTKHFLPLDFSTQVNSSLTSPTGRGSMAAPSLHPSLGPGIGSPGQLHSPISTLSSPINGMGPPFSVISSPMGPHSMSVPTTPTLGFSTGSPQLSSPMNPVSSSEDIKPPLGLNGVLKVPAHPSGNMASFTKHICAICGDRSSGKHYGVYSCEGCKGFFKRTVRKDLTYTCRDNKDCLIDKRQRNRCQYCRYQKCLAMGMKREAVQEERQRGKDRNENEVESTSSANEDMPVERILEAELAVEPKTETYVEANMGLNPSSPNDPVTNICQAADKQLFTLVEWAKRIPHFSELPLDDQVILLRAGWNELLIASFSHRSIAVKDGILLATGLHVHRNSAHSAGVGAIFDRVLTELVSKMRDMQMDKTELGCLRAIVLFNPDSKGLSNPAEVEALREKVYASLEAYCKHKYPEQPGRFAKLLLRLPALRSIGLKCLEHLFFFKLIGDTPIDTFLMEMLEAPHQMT
Tumor necrosis factor (Homo sapiens), sequence (P01375 whole entry, looked up): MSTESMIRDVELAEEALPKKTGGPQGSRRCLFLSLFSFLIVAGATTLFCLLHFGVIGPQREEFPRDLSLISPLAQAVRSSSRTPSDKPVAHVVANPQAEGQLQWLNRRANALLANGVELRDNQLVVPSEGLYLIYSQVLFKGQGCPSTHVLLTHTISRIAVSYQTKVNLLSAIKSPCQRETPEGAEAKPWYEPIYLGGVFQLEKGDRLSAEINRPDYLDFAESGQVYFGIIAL
Thyroid hormone receptor beta (Homo sapiens), sequence (P10828 whole entry, looked up): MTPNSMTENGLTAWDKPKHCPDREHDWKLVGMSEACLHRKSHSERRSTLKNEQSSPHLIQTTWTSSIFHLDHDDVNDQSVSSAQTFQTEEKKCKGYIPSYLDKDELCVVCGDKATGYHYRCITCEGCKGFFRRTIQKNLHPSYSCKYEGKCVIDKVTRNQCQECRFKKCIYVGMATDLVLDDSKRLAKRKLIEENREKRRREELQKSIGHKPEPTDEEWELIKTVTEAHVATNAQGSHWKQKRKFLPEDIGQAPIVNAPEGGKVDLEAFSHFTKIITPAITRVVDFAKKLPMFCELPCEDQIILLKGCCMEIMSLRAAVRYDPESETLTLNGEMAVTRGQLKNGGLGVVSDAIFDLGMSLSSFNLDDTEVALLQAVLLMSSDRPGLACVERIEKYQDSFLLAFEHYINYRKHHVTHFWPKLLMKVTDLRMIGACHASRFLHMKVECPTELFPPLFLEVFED
Voltage-gated inwardly rectifying potassium channel KCNH2 (Homo sapiens), sequence (Q12809 whole entry, looked up): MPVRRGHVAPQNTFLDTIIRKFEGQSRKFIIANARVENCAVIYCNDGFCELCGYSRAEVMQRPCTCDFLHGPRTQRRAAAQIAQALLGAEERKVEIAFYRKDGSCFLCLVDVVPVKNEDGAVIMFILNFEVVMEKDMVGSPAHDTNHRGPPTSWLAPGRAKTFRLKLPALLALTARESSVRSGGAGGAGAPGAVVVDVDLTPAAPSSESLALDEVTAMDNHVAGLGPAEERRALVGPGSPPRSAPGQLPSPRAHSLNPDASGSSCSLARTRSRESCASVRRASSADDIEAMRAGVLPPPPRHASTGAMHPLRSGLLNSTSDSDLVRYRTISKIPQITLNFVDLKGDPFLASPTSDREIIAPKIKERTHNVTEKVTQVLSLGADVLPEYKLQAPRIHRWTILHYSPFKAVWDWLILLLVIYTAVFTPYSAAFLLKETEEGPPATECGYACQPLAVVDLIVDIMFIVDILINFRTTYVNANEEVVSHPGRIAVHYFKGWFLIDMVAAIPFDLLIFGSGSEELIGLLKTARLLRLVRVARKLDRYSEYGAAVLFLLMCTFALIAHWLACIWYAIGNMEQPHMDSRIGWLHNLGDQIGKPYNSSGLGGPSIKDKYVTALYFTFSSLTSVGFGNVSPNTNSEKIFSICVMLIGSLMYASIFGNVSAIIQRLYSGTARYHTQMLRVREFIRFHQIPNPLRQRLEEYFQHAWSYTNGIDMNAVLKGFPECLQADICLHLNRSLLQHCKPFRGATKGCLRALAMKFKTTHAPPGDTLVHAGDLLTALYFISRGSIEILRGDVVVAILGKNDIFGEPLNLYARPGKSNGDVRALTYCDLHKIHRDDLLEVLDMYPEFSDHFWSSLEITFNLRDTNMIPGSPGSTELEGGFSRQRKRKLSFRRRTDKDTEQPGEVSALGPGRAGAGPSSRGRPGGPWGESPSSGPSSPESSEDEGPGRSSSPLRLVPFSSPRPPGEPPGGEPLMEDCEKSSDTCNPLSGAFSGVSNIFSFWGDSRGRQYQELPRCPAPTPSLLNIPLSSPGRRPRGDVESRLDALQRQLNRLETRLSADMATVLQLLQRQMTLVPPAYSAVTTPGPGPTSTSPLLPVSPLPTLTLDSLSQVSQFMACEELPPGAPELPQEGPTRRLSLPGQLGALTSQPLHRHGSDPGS

Turning to `C=C(C)C1CC=C(C)C(OC(C)=O)C1` (configuration not stated), the max response in experiment [1] was -3.57%; in experiment [4] it was -6.8%; in [5] it was 1.02% (inactive); in experiment [12], -3.58% (inactive); in [16], 1.71% (inactive). The compound was called inactive in experiment [2], in [3] and in [14]. Also, the activation in [6] is 1.6% (inactive); in [11], 0.261% (inactive). The Potency entry in experiment [7], in experiment [8], in [9], in [10], in [13] and in experiment [15] was “inactive” throughout.
`BrC/C=C/CBr`: the max response was 2.54% in [1], -0.458% in experiment [4], 3.19% (inactive) in experiment [12] and -9.49% (inactive) in experiment [16]. Besides, the result in experiment [2], in [3] and in experiment [14] was inactive. The activity change % (negative = inhibition) in experiment [17] is 15.3% (inactive). The Potency entry in experiment [18], in [7], in [8], in experiment [9], in experiment [10] and in experiment [13] was “inactive” in each case. The Potency result in [15] is “inactive”. For the same compound, in experiment [19], the Potency was 42.2 µM (active). In experiment [20], the activation is 0.2% (inactive).
Turning to `COCCOC(=O)c1ccccc1C(=O)OCCOC`, the max response was -5.12% in experiment [1], -3.43% in [4], 2.89% (inactive) in [12] and 9.02% (inactive) in experiment [16]. Moreover, the outcome in experiment [2] and in experiment [3] was inactive. In addition, the activity change % (negative = inhibition) in experiment [17] was 7.4% (inactive). For the same compound, the Potency entry in experiment [18], in [19], in experiment [7], in experiment [8], in [9] and in [10] was “inactive” each time. The Potency result in experiment [13] and in experiment [15] was “inactive” in each case. Also, the figures for the activation in experiment [6], in experiment [20] and in experiment [11] were -1.05% (inactive), 0.152% (inactive) and -0.057% (inactive), respectively.
In the case of `CCCCC=O`, the max response in [1] is -7.77%; in experiment [4], -1.56%; in experiment [5], -1.19% (inactive); in experiment [12], -1.36% (inactive); in [16] it was -1.82% (inactive). The call in experiment [2], in experiment [3] and in experiment [14] was inactive. For the same compound, the Potency result in experiment [18], in experiment [9], in experiment [10], in experiment [13] and in [15] was “inactive” throughout. Besides, the activation in experiment [20] is 0.166% (inactive).
On to `C/C=C(/C)C#N`, for which the max response in experiment [1] was -23.6%; in experiment [4], 0.293%; in [12], -2.14% (inactive); in experiment [16], -5.17% (inactive). For the same compound, the call in [2], in experiment [3] and in [14] was inactive. The activity change % (negative = inhibition) in [17] was 15% (inactive). For the same compound, the Potency result in experiment [18], in experiment [19], in experiment [8], in [9] and in [13] was “inactive” throughout. For the same compound, the activation in experiment [6] is -0.853% (inactive); in experiment [20], -0.053% (inactive); in experiment [11] it was 1.73% (inactive).
Take `Cc1cc(C)cc([N+](=O)[O-])c1`: the max response was 8.04% in [1]; 5.59% in experiment [4]; 4.7% (inactive) in experiment [5]; -0.421% (inactive) in [12]; -11.8% (inactive) in [16]. Moreover, the outcome in [2], in experiment [3] and in experiment [14] was inactive. Besides, the Potency result in [19], in experiment [7], in experiment [8], in experiment [9], in experiment [10] and in experiment [13] was “inactive” in each case. Also, the Potency entry in experiment [15] was “inactive”. For the same compound, the activation was -0.0084% (inactive) in experiment [6], 0.968% (inactive) in experiment [20] and 0.689% (inactive) in [11].
Regarding `OC1CCCC1`, the max response is -0.127% in experiment [1]; -8.22% in [4]; 5.18% (inactive) in [5]; 1.11% (inactive) in experiment [12]; -3.18% (inactive) in [16]. Moreover, the compound was called inactive in experiment [2], in experiment [3] and in [14]. For the same compound, the Potency entry in experiment [18], in experiment [19], in experiment [7], in experiment [8], in [9] and in [10] was “inactive” in each case. Also, the Potency result in experiment [13] and in experiment [15] was “inactive” throughout. The activation in [20] is 1.54% (inactive); in experiment [11], -0.947% (inactive).
